High-throughput results from PubChem BioAssay.
In the library only some 8.7% were active in any assay of this set; here they are far more common.
TNAP act mid DEA: human TNAP activation, intermediate phosphate acceptor. P05186. purified TNAP, CDP-star luminescence, 100 mM DEA, 30 min; stronger effect = higher value; scale: 0 levamisole-inhibited, 1 vehicle-only enzyme. activation factor at 20 µM. 64,000 tested, under 10 active. AID 813;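 active = activation factor of at least 2 at 20 µM, relative to controls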
Smad3 inh: inhibitors of human Smad3 transcription factor binding; P84022; TR-FRET Smad3/Dy647-FoxH1 peptide binding, europium anti-His; inhibition, % at 25 µM; 88,000 tested, 0.29% active; AID 630;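 active = compounds that reduce the energy-transfer binding signal between the protein and its labelled peptide by more than half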
Cav3 T inh: blocks human Cav3.2 T-type calcium channel; O95180; Cav3.2-expressing cells, Fluo-4 calcium fluorescence FDSS; stronger effect = lower value; B-score at 10 µM; 100,000 tested, 4% active; AID 449739;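 active = single-dose well whose peak fluorescence ratio is a statistical outlier from its plate by either plate-standardised score or position-corrected B-score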
PostGolgi ctrl: inhibits growth of the yeast control strain; 98,000 tested, 5% active; AID 738; efflux-deficient yeast background strain, growth absorbance A615, 16 h; inhibition, % at 10 µM
PostGolgi yeast: growth inhibition of a yeast mutant, post-Golgi transport screen. inhibition, % at 10 µM. AID 739. post-Golgi transport phenotypic cell assay. 98,000 tested, 0.9% active;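 also: yeast cells grown in 1536-well plates; yeast grown about 18 h at 30C before absorbance read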
hDAT+cocaine: human DAT dopamine uptake with cocaine, either direction; LLC-PK1 hDAT cells, [14C]-dopamine uptake with cocaine IC80; actives deviate in either direction; B-score at 10 µM; 110,000 tested, 1.3% active;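 active = Z score or B-score, a plate-position-corrected score, falls beyond the plate's 99.7% confidence bounds, in either direction; inactive = both scores lie inside the 99.7% bounds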
Target sequence (Q01959 whole entry, looked up): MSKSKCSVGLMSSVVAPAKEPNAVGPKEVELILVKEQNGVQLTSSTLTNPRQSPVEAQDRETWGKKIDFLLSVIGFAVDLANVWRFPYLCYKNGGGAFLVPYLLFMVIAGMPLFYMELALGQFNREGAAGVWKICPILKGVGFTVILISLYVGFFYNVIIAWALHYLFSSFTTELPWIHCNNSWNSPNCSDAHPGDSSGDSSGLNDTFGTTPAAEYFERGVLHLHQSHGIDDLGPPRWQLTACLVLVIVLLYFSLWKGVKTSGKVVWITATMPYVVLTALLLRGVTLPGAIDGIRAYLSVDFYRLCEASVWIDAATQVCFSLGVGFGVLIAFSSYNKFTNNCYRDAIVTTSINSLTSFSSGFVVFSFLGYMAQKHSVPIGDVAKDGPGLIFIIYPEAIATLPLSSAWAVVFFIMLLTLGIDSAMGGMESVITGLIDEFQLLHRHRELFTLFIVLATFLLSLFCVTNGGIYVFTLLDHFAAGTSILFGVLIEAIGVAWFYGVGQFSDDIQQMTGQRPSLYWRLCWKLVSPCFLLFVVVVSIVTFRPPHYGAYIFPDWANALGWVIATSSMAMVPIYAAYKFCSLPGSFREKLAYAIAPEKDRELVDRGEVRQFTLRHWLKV
Each line names hits and unclear results; the compound was inactive in the other large screens. Rule as the data show it, unless noted: active = inhibition above about 30%; inactive = the rest.

O=C1CC(c2ccc(Cl)c(Cl)c2)CC(O)=C1C=NCCN1CCNCC1 (stereo not given)	PostGolgi ctrl 37
CCC1CCCCN1C(=O)CSc1nc2ccsc2c(=O)n1Cc1ccccc1 (stereo not given)	Cav3 T inh -4.9 (no result: TNAP act mid DEA)
O=S1(=O)CCN(Cc2cccc(Cl)c2)CC1	none (no result: TNAP act mid DEA, Smad3 inh)
CC(=O)N1c2ccccc2C(C)(c2ccccc2)CC1(C)C (stereo not given)	Cav3 T inh -5 (no result: TNAP act mid DEA)
COC(=O)c1c(NC(=O)c2c(-c3ccccc3Cl)noc2C)sc2c1CCC2	PostGolgi ctrl 33 (no result: TNAP act mid DEA, Cav3 T inh, hDAT+cocaine)
CCOc1ccc(-c2noc(COC)n2)cc1OC	none
CCOC(=O)C1(S(=O)(=O)c2ccc(Cl)cc2)CCN(Cc2ccc(Cl)cc2)CC1	none (no result: TNAP act mid DEA, Smad3 inh)
Cc1cccc(NC(=O)c2nc(-c3ccccc3)n(-c3ccccc3)n2)c1C	Cav3 T inh -6.63 (no result: TNAP act mid DEA)
CC(C)Oc1ccc(C(=O)N2CCCc3ccccc32)cc1	PostGolgi ctrl 30.9
COc1ccc(Nc2nc(NC(C)(C)C)nc(N3CCCC3)n2)c(OC)c1	PostGolgi ctrl 63 (no result: TNAP act mid DEA)
CC(C)c1cc(-c2cc(C(=O)Nc3ccccc3)on2)nc(NC2CCCC2)n1	none (no result: TNAP act mid DEA, Smad3 inh, PostGolgi ctrl, PostGolgi yeast)
CCn1c(N2CCN(CC(=O)Nc3cccc(C)c3C)CC2)nc2ccccc21	none
CC(C)CN(CC(C)C)S(=O)(=O)N1CCC(C(=O)NCCc2ccc(Cl)cc2)CC1	none (no result: TNAP act mid DEA)
Cc1ccc(S(=O)(=O)NC(=O)c2ccc(-c3ccc(-c4ccccc4)cc3)o2)c(C)c1	Cav3 T inh -4.3, hDAT+cocaine -2.2 (no result: TNAP act mid DEA, Smad3 inh, PostGolgi ctrl, PostGolgi yeast)
Cc1cc(C)n2cc(CSC3=NCCS3)nc2n1	none
CS(=O)(=O)N(CC(=O)O)c1cccc(Cl)c1	none
c1ccc2c(N3CCCC3)nc(-c3ccncc3)nc2c1	PostGolgi ctrl 61, PostGolgi yeast 57
COc1cccc(CN2CCN(C(=O)c3cccc4ccccc34)CC2)c1OC	Cav3 T inh -4.5
Cc1nnc(NC(=O)CSc2cn(Cc3ccccc3)c3ccccc23)s1	none
CCOC(=O)C1=C(C)N(C)C(=O)NC1c1cccc([N+](=O)[O-])c1 (stereo not given)	none (no result: TNAP act mid DEA, Smad3 inh, PostGolgi ctrl, PostGolgi yeast)
CC(C)COc1ccc(C(=O)CCN2CCCCC2)cc1	PostGolgi ctrl 44
Cc1cc(C)c2nc(-c3ccccn3)cc(C(=O)Nc3cc(C)on3)c2c1	none
COCCn1nnnc1CN(Cc1cccnc1)Cc1cc2cc(OC)ccc2[nH]c1=O	none
Cc1ccc(C(=O)/C=C/c2ccc(-c3ccccc3[N+](=O)[O-])o2)cc1	none (no result: TNAP act mid DEA, Smad3 inh)
COc1ccc(Cc2nc(C(=O)Nc3ccccc3)cs2)cc1	Cav3 T inh -3.8 (no result: TNAP act mid DEA)
COc1ccc(-c2csc(NC(=O)C3CCCCN3S(=O)(=O)c3ccccc3)n2)cc1 (stereo not given)	Cav3 T inh -6.2, PostGolgi ctrl 52 (no result: TNAP act mid DEA)
Cc1cccc(-c2cc3nc4c(c(N5CCC6(CC5)OCCO6)n3n2)CCCC4)c1	none (no result: Cav3 T inh, PostGolgi ctrl, PostGolgi yeast, hDAT+cocaine)
COc1ccc(NC(=O)CSc2nnc(Cc3cccn3C)n2-c2ccc(OC)cc2)cc1	Cav3 T inh -8.1
CCOC(=O)CSC1=C(C#N)C(c2ccccc2)C(C(C)=O)=C(C)N1 (stereo not given)	none
CCNc1nc(Cl)nc(N(NC(C)=O)C(C)CC)n1 (stereo not given)	none (no result: TNAP act mid DEA)
COc1cccc(-c2cc(C(=O)N3CCCc4ccccc43)no2)c1	PostGolgi ctrl 35.2 (no result: Smad3 inh)
Cc1ccc2c(c1)c1ncnc(N3CCOCC3)c1n2C	PostGolgi ctrl 36 (no result: Cav3 T inh, hDAT+cocaine)
O=C(NS(=O)(=O)c1ccccc1Cl)c1ccc[nH]1	none (no result: Smad3 inh, Cav3 T inh, PostGolgi ctrl, PostGolgi yeast, hDAT+cocaine)
Cc1cccc(COCC(Cc2ccccc2)N2CCN(C(=O)c3cccc(C)c3)CCC2=O)c1 (stereo not given)	none (no result: TNAP act mid DEA, Smad3 inh, PostGolgi ctrl, PostGolgi yeast)
CN1/C(=C\C(=O)c2ccco2)c2ccccc2CC1(C)C	none
CC(=O)C1=C(O)C(=O)N(CCN2CCOCC2)C1c1ccccc1 (stereo not given)	none
Cc1[nH]n(-c2ccc([N+](=O)[O-])cc2)c(=O)c1C=NCCN1CCN(C(=O)c2cccc(F)c2)CC1	none (no result: TNAP act mid DEA)
COCCNC(=O)CCCCCN1C(=O)CCC1=O	none
CCN(CC)c1ccc2cc(S(=O)(=O)c3ccc(Cl)cc3)c(=O)oc2c1	Cav3 T inh -4.1 (no result: TNAP act mid DEA, Smad3 inh, PostGolgi ctrl, PostGolgi yeast)
CCCCC(=O)NC1(C(F)(F)F)C(=O)N(CC(C)C)C2=C1C(=O)CC(C)(C)C2 (stereo not given)	PostGolgi ctrl 31 (no result: TNAP act mid DEA, Smad3 inh)
C=CCNC(=S)NNC(=O)c1cccn(Cc2ccc(Cl)c(Cl)c2)c1=O	Cav3 T inh -5.9 (no result: TNAP act mid DEA, Smad3 inh)
CC(C)CCC(C)N=Cc1c(O)n(Cc2ccccc2)c(=O)c2ccccc12 (stereo not given)	none (no result: TNAP act mid DEA)
